# In the library only some 3.6% were active in any assay of this set; here they are far more common.
# BoNT-A LC inh2 – BoNT A light chain protease inhibition; hit rate 0.17% among 360,000; AID 588499; inhibition, % at 10 µM; multiplex microsphere protease substrate cleavage, flow cytometry; also: plate controls were buffer without enzyme for full effect and enzyme alone for no effect
# BoNT-F LC inh – inhibitors of Botulinum neurotoxin F light chain protease; Multiplex microsphere protease cleavage assay, flow cytometry; inhibition, % at 10 µM; hit rate 0.22% among 360,000; in the data active = inhibition above about 35%, passing the limit was not always enough; inconclusive = no clear call, values can overlap the other calls; also: plate controls were buffer without enzyme for full effect and enzyme alone for no effect
# Anthrax LF inh2 – inhibitors of Bacillus anthracis lethal factor protease | P15917 | multiplex microsphere protease cleavage assay, LF | inhibition, % at 10 µM | hit rate 0.12% among 360,000; also: plate controls were buffer without enzyme for full effect and enzyme alone for no effect
# Target sequence (P15917 whole entry, looked up): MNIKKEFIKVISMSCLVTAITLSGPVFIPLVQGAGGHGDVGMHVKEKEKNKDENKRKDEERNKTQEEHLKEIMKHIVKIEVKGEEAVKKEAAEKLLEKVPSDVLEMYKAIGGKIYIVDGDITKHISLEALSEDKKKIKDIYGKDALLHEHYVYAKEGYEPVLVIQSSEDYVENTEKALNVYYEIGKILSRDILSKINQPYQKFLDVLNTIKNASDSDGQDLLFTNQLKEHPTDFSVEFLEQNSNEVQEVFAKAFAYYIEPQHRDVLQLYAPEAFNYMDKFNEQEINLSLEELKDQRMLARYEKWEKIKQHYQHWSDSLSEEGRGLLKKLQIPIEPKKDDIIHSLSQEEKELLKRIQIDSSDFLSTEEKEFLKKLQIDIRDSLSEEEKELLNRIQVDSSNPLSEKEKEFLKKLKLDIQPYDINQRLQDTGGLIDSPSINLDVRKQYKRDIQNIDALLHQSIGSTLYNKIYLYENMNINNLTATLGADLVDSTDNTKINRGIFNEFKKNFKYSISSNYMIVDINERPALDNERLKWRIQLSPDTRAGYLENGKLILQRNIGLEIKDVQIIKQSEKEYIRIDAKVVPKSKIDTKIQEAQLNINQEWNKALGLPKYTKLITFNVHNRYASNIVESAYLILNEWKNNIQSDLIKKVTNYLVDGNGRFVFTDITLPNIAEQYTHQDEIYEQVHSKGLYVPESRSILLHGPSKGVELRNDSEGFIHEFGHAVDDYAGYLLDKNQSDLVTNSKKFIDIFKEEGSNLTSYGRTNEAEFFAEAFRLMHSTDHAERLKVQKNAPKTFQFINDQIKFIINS
# MazF activator – activators of E. coli MazEF toxin-antitoxin RNase. FAM/BHQ RNA-DNA oligo cleavage fluorescence, 5 h. hit rate 0.32% among 350,000. activation, % at 20 µM. P0AE70; in the data active = activation above about 50%
# Autofluor counter – compound fluorescence in toxin protease inhibitor counterscreen; AID 624483; hit rate 3.1% among 360,000; fluorescence intensity (test concentration not listed); compound autofluorescence counterscreen, microsphere flow cytometry; hits give high values; in the data active = fluorescence intensity above about 16000; inconclusive = no clear call, values can overlap the other calls
# An asterisk follows results filed as active; ? = inconclusive; . = no result given; + = active, no number. Rule as the data show it, unless noted: active = inhibition above about 30%; inconclusive = no clear call, values can overlap the other calls; inactive = below that.
SMILES,BoNT-A LC inh2,BoNT-F LC inh,Anthrax LF inh2,MazF activator,Autofluor counter
COc1ccccc1-c1csc(C(C)(O)c2ccccc2)n1 (stereo not given),0,0,-1,.,3461
Brc1cccc(Cn2c(-c3cncs3)nc3ccccc32)c1,?,-2,-2,-4,22203*
COc1ccc(Cn2cc3c(-c4ccc(F)cc4)nnc-3c3cc(OC)c(OC)cc32)cc1,4,-22,-6,558*,6100
c1ccc(CNc2ccc(CNc3ncn[nH]3)cc2)cc1,?,-6,-9,7,22732*
CCOc1ccc(NS(=O)(=O)c2ccc(N)cc2)cc1,1,-10,-6,12,2910
Cc1ccccc1Oc1cccc(C(=O)/C(C#N)=C/N(C)C)c1,1,1,1,6,3405
COc1cc(OC)cc(C(=O)N2CCC(N3CCCCCC3)CC2)c1,-4,-7,-1,3,19182*
COC(=O)Cn1c(=O)c2c(nc(Br)n2CC(=O)OC)n(C)c1=O,3,2,-3,0,22104*
CN1C(=O)C(=Cc2ccc(N3CCCCC3)o2)C(=O)N(C)C1=S,7,100*,9,-26,9734
CCN(CC)c1ccc(C(=O)NNC(=O)c2cccn2C)cc1,.,.,.,-2,.
CCC(=O)Nc1ccc2c(c1)ncn2-c1ccccc1,-8,-10,0,5,21985*
CCCn1cnc2cc(NCc3cccc(OC)c3O)ccc21,2,-2,-1,-8,19022*
Cc1cc(C)nc(/N=C(\N)C2=C(O)CC(C)(C)CC2=O)n1,0,-4,-2,1,21038*
COc1ccc(-c2cc(C(=O)Nc3ccccc3SC)no2)cc1,1,-7,-2,-4,3844
C=CCOc1cccc(C2C(C(=O)c3ccc(C)o3)=C(O)C(=O)N2c2nccs2)c1 (stereo not given),1,23,2,+,5183
O=C(COC(=O)c1cccc(S(=O)(=O)N2CCCC2)c1)Nc1ccccc1C(F)(F)F,.,.,.,1,.
CCOC(=O)c1cc(OC(=O)c2ccccc2)n(-c2ccccc2)n1,-1,-1,0,-3,23849*
O=C(COC(=O)[C@H](Cc1ccccc1)NC(=O)c1cccs1)NC1CCCCC1,0,-2,-1,2,2648
COC(=O)c1ccccc1NC(=O)NCc1ccccc1,0,-7,2,6,2601
O=C(Nc1ccc2c(c1)OCCO2)C1CCN(S(=O)(=O)c2ccc3c(c2)OCCO3)CC1,2,-2,-1,6,21484*
CCCC(=O)NC(c1ccco1)c1c(O)ccc2ccccc12 (stereo not given),?,-2,-1,-7,24638*
CCc1nc2ccccc2c(C(=O)NCc2ccccc2)c1C,2,27,-2,0,3160
COc1ccc(C(=O)NCCCN2CCCC2=O)cc1,-1,-12,-5,10,4029
COc1cc(C(C)=O)ccc1OCC(O)CNCC1(N2CCCCC2)CCCCC1 (stereo not given),-1,-17,-13,2,5883
Cc1ccccc1CN1CCN(c2nc3ccccc3s2)CC1,-2,8,-7,-2,3480
SMILES,BoNT-A LC inh2,BoNT-F LC inh,Anthrax LF inh2,MazF activator,Autofluor counter
COC(=O)Nc1ccc(S(=O)(=O)N2CCCCCC2)cc1,-1,-1,-6,1,11195
Nc1nc2nc(-c3ccc(OCc4ccccc4)cc3)cc(C(F)(F)F)n2n1,1,2,-11,58*,4201
Cc1ccc(NC2=CC(=O)C(=O)c3ccccc32)cc1,-1,-5,-2,4,16510*
C(=Cc1c[nH]c2ccccc12)c1nccc2ccccc12,2,-1,-2,113*,5277
O=[N+]([O-])c1ccc(NN=Cc2ccc3c(c2)OCO3)nc1,-1,-5,-10,106*,4225
O=C1/C(=C\c2ccc(Cl)c(Cl)c2)N2CCC1CC2,-6,?,32*,-3,3325
COc1cccc(CN2CCN(c3ncccn3)CC2)c1,0,-3,-2,4,22009*
CCOc1ccc(C(=O)N2CCCC(c3nc(-c4cccs4)no3)C2)cc1 (stereo not given),-1,-3,-5,7,4435
COC[C@H]1OC(=O)c2coc3c2[C@@]1(C)C1=C(C3=O)[C@@H]2CCC(=O)[C@@]2(C)C[C@H]1OC(C)=O,0,2,-3,67*,2683
COc1ccc(OC)c(/C=C2\NC(=O)NC2=O)c1,23,?,131*,0,6990
CCn1c2c(c3cc(Br)ccc31)CCC/C2=N\O,-19,-24,-5,-2,29475*
O=C(OCn1ncc(Cl)c(Cl)c1=O)c1ccccc1Cl,0,-4,-1,10,16218*
CCn1c(CSc2nc3ccccc3s2)nnc1SCC(=O)c1ccc2c(c1)OCCO2,1,-9,-5,-2,4130
CCOC(=O)C1CCN(Cc2cc(Cl)c3ccccc3c2O)CC1,0,4,-2,13,4237
CS(=O)(=O)N1N=C(c2ccc3nccnc3c2)CC1c1ccccc1 (stereo not given),1,1,0,5,24132*
CCc1nnc(SCC(=O)Nc2nccs2)n1CC,3,1,-3,2,4385
COC(=O)Nc1ccc(S(=O)(=O)NC2CCCCC2)cc1,1,1,-3,-2,5871
COc1ccccc1N1CCN(S(=O)(=O)c2cccc(F)c2)CC1,-1,-2,-2,0,22849*
C[C@H]1CCC[C@@H](O)CCC/C=C/c2cc(O)cc(O)c2C(=O)O1,-3,-4,-4,3,20416*
Cc1cccc(C(=O)NNC(=O)c2cccc(C)c2)c1,0,-5,0,6,1825
COc1ccc(C(=O)COC(=O)C2CCC(=O)N2)cc1 (stereo not given),0,-5,-4,7,3303
CCCCC(=O)N1C(C)CCC1C (stereo not given),0,5,-3,3,3781
CCn1c(SC/C=C/c2ccccc2)nnc1-c1cnccn1,-1,-4,-4,5,21032*
CC(=O)OCC(=O)C1CCC2C3CCC4=CC(=O)C=CC4(C)C3CCC12C (stereo not given),0,7,-2,9,3799
O=C(Nc1ccccn1)c1cc2ccccc2cc1O,2,5,0,5,4970
